ERK EGF block: EGF-driven ERK pathway inhibition. HEK293-V1b, EGF-stimulated phospho-ERK AlphaScreen. Potency, µM (titrated, usually from 11.5 µM), without a hit: at the highest dose activity change, negative = inhibition, hits mostly inhibitors. 0.41% of 130,000 active. AID 1454;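 further: plate controls were stimulated vehicle wells for no effect and unstimulated vehicle basal for full effect; nearly all actives have a fitted effect of over 55% in size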
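Homogeneous cell-based phospho-ERK assay: HEK293/V1b cells in 1% FBS, compound 30 min then EGF 5 min, AlphaScreen luminescence. Activity normalized between DMSO and 25 nM EGF controls; AC50 from Hill modelling.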
HTT aggregate: mutant huntingtin aggregation inhibition. PC12 HttQ103-GFP aggregates, Acumen cytometry, 40 h. Potency, µM (top dose mostly 46.1 µM), without a hit: top-dose activity change, negative = inhibition, hits mostly inhibitors. 1.1% of 220,000 active. AID 1688; further: on the % scale 0 is the no-effect control and ±100 the full control effect; nearly all actives have a fitted effect of over 60% in size
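Using laser scanning cytometry, GFP-positive aggregates were counted after lysis of PC12 cells induced with 100 nM tebufenozide to express HTT exon 1 Q103–GFP. Compounds were tested in titration.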
HTT ATP protect: protects HTT-Q103 PC12 cells, measured by ATP; AID 1471; PC12 HTT-Q103 induced, cytoprotection, ATP luminescence, 40 h; 0.14% of 230,000 active; Potency, µM (highest dose often 56.4 µM), inactives show cytoprotection (ATP increase), most hits filed as activators; further: % of control where 0% means no effect; nearly all actives have a fitted effect of over 45% in size
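ATP quantification (ATPlite) reports survival of PC12 cells in which tebufenozide, 100 nM final, switches on Htt exon 1 with 103 glutamines linked to GFP; compounds are titrated.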
Starred values were filed as active, the others as inactive; ! = not confirmed by another sample; [ ] = another dose, or the depositor's remark. Shown are actives, neighbours in structure and some others; about 1.4% of the full set was active somewhere. The call rests on the fitted dose curve; in most records, active means well fitted curve in the direction sought with a large enough effect; inconclusive means small, poorly fitted or top-dose-only effect, or another doubt; inactive means no such curve, though single readings can be large; an effect the other way counts as inactive or inconclusive. Potency means the concentration at half of the fitted maximal effect.

Screening CC[C@@H]1OC(=O)[C@@H](C)[C@H](O[C@@H]2C[C@@](C)(OC)[C@@H](O)[C@H](C)O2)[C@H](C)[C@H](O[C@@H]2O[C@@H](C)C[C@@H](N(C)C)[C@H]2O)[C@@](C)(O)C[C@H](C)C(=O)[C@@H](C)[C@H](O)[C@@]1(C)O returned HTT ATP protect -29%.
Screening CCOC(=O)c1c(C)[nH]c(C)c1-c1ccccc1OC returned HTT aggregate 9% and HTT ATP protect -22%.
`CS(C)(=O)=O` gave ERK EGF block 1% and HTT ATP protect -16%.
For CC1=CC(=O)OC1Cc1ccc2ccccc2n1 (configuration not stated) the results were ERK EGF block 2% and HTT ATP protect -262%.
For O=C(CCCc1ccc(-c2ccccc2F)cc1)Nc1ccc(O)cc1 the results were ERK EGF block 4% and HTT ATP protect -19%.
CCOc1cc(CNc2ccc(Br)cc2)cc(Br)c1OCC(=O)NC(C)(C)C was read as HTT aggregate inconclusive and HTT ATP protect -43%.
CCCNC(=O)OC[C@@H]1O[C@H](CCO/N=C\[C@@H](C)[C@H](OCc2ccccc2)C(C)C)C=C[C@@H]1Oc1ccc(OC)cc1 was read as HTT ATP protect 2%[10 µM].
For COc1ccc(-c2nc(NC(=O)CSc3nnc(C)s3)ns2)cc1 the results were HTT aggregate 11µM* and HTT ATP protect 2%[1.9 µM].
For CCN1/C(=C2\C(=O)N(C)C(=S)N2C)C=Cc2cc(OC)ccc21 the results were ERK EGF block 2%, HTT aggregate 3% and HTT ATP protect 33%[10 µM].
Fc1ccccc1-c1csc(=Nc2cccnc2)n1CCCn1ccnc1 was read as ERK EGF block 2%, HTT aggregate 35µM* and HTT ATP protect 3%[10 µM].
`Cn1c(=O)c2c(nc(Oc3ccc(-c4ccccc4)cc3)n2C)n(C)c1=O` gave HTT aggregate 2.8µM* and HTT ATP protect -11%.
O=C1C(c2[nH]c3ccc(S(=O)(=O)O)cc3c2O)=Nc2ccc(S(=O)(=O)O)cc21 was read as HTT ATP protect -22%.
For Cc1cc(NO)c(C(C)C)cc1N=O the results were ERK EGF block -1%, HTT aggregate 3.2µM* and HTT ATP protect -74%[10 µM].
`COC(=O)N(/C=C/c1ccc(OC)cc1)CCc1ccc(OC)c(OC)c1` gave HTT ATP protect -12%[10 µM].
Screening O=C(CCl)N(c1ccccc1)C1CCS(=O)(=O)C1 (configuration not stated) returned ERK EGF block 1%, HTT aggregate 8.9µM* and HTT ATP protect 13%[10 µM].
Screening CC(C)C(=O)NC(c1ccccc1)c1cc([N+](=O)[O-])c2cccnc2c1O (configuration not stated) returned ERK EGF block -7%, HTT aggregate 8.9µM* and HTT ATP protect -8%[10 µM].
Screening CC(C)CO/N=C1/C[C@@H](O)[C@@H](O)[C@@H]2[C@@H]3C(=O)N(Cc4ccc5c(c4)OCO5)C(=O)[C@H]3CC[C@H]12 returned HTT ATP protect -11%[10 µM].
COc1ccc(/C=C/C(=O)c2ccc(O)cc2)cc1COc1ccc(F)cc1 was read as HTT aggregate 2% and HTT ATP protect -14%.
For NCc1nnn(Cc2ccccc2)c1N the results were HTT ATP protect -10%[10 µM].
Screening Cc1ncc(N=Nc2ccccc2Cl)c(-c2ccccc2)n1 returned HTT aggregate inconclusive and HTT ATP protect -25%.
For Cc1ccc(-n2c(C)cc(C(=O)COC(=O)c3c(C)noc3C)c2C)cc1 the results were HTT aggregate 10µM* and HTT ATP protect -49%.
For CCCCCCN1C=C/C(=C\C=C(C#N)C#N)c2ccccc21 the results were ERK EGF block 14µM*, HTT aggregate inconclusive and HTT ATP protect 22%[1.9 µM].
For CCOC(=O)CC1=NN(c2ccccc2)C(=O)C1 the results were ERK EGF block -2%, HTT aggregate 0% and HTT ATP protect -28%.
CCCC[S@@](=N)(=O)CC[C@@H](N)C(=O)O was read as HTT ATP protect 4%[1.9 µM].
`CCOC(=O)c1cnc2nc(C)[nH]n2c1=O` gave HTT aggregate -12% and HTT ATP protect 5%.
Screening Cc1cn([C@H]2C[C@@H](N=[N+]=[N-])[C@@H](CO)O2)c(=O)[nH]c1=O returned ERK EGF block 0%.
For CCN(CC)CCOC(=O)C1(c2ccc([N+](=O)[O-])cc2)CCCC1 the results were ERK EGF block 2% and HTT ATP protect 0.32µM*!.
`CCOc1ccc(Nc2nc(Cc3nnc(SCC(=O)NCc4ccco4)n3CC)cs2)cc1` gave HTT aggregate 0% and HTT ATP protect -37%.
CCCC(=O)N1c2ccccc2C(=C2SC(C(=O)OC)=C(C(=O)OC)S2)C(=S)C1(C)C was read as ERK EGF block 13µM*, HTT aggregate -11% and HTT ATP protect 19%[10 µM].
Screening CC1=C(/C=C/C(C)=C/C=C/C(C)=C\CO)C(C)(C)CCC1 returned HTT ATP protect 7%.
For CCc1ccc(NS(=O)(=O)c2ccc3[nH]cc(C(=O)N(C)Cc4ccco4)c(=O)c3c2)cc1 the results were HTT aggregate 0.1µM* and HTT ATP protect -7%.
O=c1[nH]c(=O)n([C@@H]2O[C@H](CO)[C@@H](O)[C@H]2O)cc1F was read as ERK EGF block 2% and HTT ATP protect -102%[1.9 µM].
For CC1C(=O)N(C)C(=O)c2nc[nH]c21 (configuration not stated) the results were ERK EGF block 8%.
For NC(=S)n1[nH]c(-c2ccc([N+](=O)[O-])cc2)c(N=Nc2cccc([N+](=O)[O-])c2)c1=O the results were ERK EGF block inconclusive, HTT aggregate 13µM* and HTT ATP protect -121%.
N#Cc1ccc(CN2CCC3(CC2)CCN(C(=O)c2cccc(F)c2)CC3)cc1 was read as ERK EGF block -3% and HTT ATP protect 7%.
Screening O=C(NCc1ccc2c(c1)OCO2)c1ccc(COc2cccc(Cl)c2)o1 returned HTT aggregate 28µM* and HTT ATP protect -16%[10 µM].
Screening COc1cc2c(cc1OC)[C@@H]1C(=O)c3ccc4c(c3O[C@@H]1CO2)C=CC(C)(C)O4 returned ERK EGF block -9% and HTT ATP protect -55%[1.9 µM].
COc1ccc(OC)c(-c2nc3c(C)n[nH]c(=O)c3[nH]2)c1 was read as HTT aggregate 13µM* and HTT ATP protect -24%[10 µM].
O=C1O/C(=C\Br)CC[C@@H]1c1cccc2ccccc12 was read as HTT ATP protect 28%[1.9 µM].
`O=C(/C=C\c1ccc(O)c(O)c1)O[C@H]1C[C@@](O)(C(=O)O)C[C@H](O)[C@@H]1O` gave HTT ATP protect -12%.
For CS(=O)(=O)Nc1cccc(-c2cncnc2NCc2cccnc2)c1 the results were HTT ATP protect -10%.
O=C(O)COc1ccc(/C=C2\SC(=Nc3ccccc3)N(c3ccccc3)C2=O)cc1 was read as ERK EGF block 1%, HTT aggregate -20% and HTT ATP protect -18%.
Screening COC(=O)[C@@]1(Cc2ccc(OC)cc2)[C@H]2c3cc(C(=O)N(C)C)n(CCc4ccc(O)c(OC)c4)c3C[C@H]2CN1C(=O)c1ccccc1 returned ERK EGF block 0% and HTT ATP protect 9%.
c1ccc(CNc2ncnc3c2oc2ccccc23)nc1 was read as HTT aggregate -20% and HTT ATP protect -10%.
O=C(OCn1ncc(Br)c(Br)c1=O)c1ccccc1Cl was read as HTT aggregate inconclusive and HTT ATP protect -80%.
Screening O=C(Oc1ccccc1)N1CCC[C@@]2(CCN(c3ncccn3)C2)C1 returned ERK EGF block -6% and HTT ATP protect -202%.

Assay outcomes from PubChem.
